This is a sample that favours compounds with a hit; in the whole collection about 11% have one here.
HP1b chromo inh: HTS for Inhibitors of HP1-beta Chromodomain Interactions with Methylated Histone Tails; AlphaScreen HP1-beta / biotin-H3K9me3 peptide binding; Potency, µM (series often up to 114 µM), for the others: top-dose activity change, negative = inhibition, actives largely listed as inhibitors; 390,000 compounds, 0.56% hits; AID 540317, 2011; also: nearly all actives have a fitted effect of over 70% in size
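AlphaScreen: HP1-beta (50 nM) preformed 30 min with biotin-H3(1-18)K9me3 peptide (50 nM) in PBS pH 7.4, 0.01% Tween-20. Compound added for 30 min at RT, then streptavidin donor/nickel chelate acceptor beads (10 ug/mL) for 30 min.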
G9a block: qHTS Assay for Inhibitors of Histone Lysine Methyltransferase G9a. Histone-lysine N-methyltransferase EHMT2 (Homo sapiens), Q96KQ7. G9a H3K9 monomethylation, AlphaScreen, 2 h. Potency, µM (top dose mostly 102 µM), for the others: at the top dose activity, negative = inhibition, actives largely listed as inhibitors. 350,000 compounds, 8.8% hits. AID 504332, 2011; also: % is scaled to controls: 0 for no effect and ±100 for the full control effect; nearly all actives have a fitted effect of over 75% in size
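Quantitative HTS format: methyltransferase activity on a biotin-tagged H3K9 peptide is measured by AlphaScreen, using a rabbit anti-monomethyl-H3K9 antibody with streptavidin donor and anti-IgG acceptor beads. Final levels are 20 nM enzyme, 500 nM peptide, 20 uM SAM; 2 h RT.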
L3MBTL1 block: qHTS Assay for the Inhibitors of L3MBTL1; Potency, µM (doses to about 57.1 µM), for inactives: top-dose activity, negative = inhibition, most hits filed as inhibitors; 230,000 compounds, 0.66% hits; AlphaScreen L3MBTL1–H3K9me1 peptide binding; also: % is scaled to controls: 0 for no effect and ±100 for the full control effect; nearly all actives have a fitted effect of over 60% in size
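L3MBTL1 (50 nM) pre-complexed 30 min with biotinylated H3(1-15)K9me1 peptide (75 nM), then compounds added for 30 min at room temperature; AlphaScreen streptavidin donor/nickel chelate acceptor beads (10 ug/mL final) read after 30 min dark incubation.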
BAZ2B block: qHTS Assay for Inhibitors of BAZ2B. Bromodomain adjacent to zinc finger domain protein 2B (Homo sapiens), Q9UIF8. AlphaScreen BAZ2B-H3K14Ac peptide displacement. Potency, µM (doses to about 114 µM), inactives show at the top dose activity change, negative = inhibition, usual class: inhibitors. 360,000 compounds, 4.4% hits; also: % is scaled to controls: 0 for no effect and ±100 for the full control effect; nearly all actives have a fitted effect of over 60% in size
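BAZ2B (50 nM) with biotin-H3(5-23)K14Ac peptide (50 nM) in PBS pH 7.4, 0.01% Tween-20, preformed 30 min, then compound 30 min at room temperature; top concentration 110uM. AlphaScreen streptavidin donor/nickel chelate acceptor beads (10 ug/mL final), 20 min dark, signal read.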
JMJD2A Tudor: qHTS Assay for Inhibitors of JMJD2A-Tudor Domain; Lysine-specific demethylase 4A (Homo sapiens), O75164; AlphaScreen JMJD2A-Tudor / H3K4me3 peptide binding; Potency, µM (series often up to 114 µM), for inactives: at the top dose activity change, negative = inhibition, usual class: inhibitors; 390,000 compounds, 4.4% hits; AID 504339, 2011; also: % is scaled to controls: 0 for no effect and ±100 for the full control effect; nearly all actives have a fitted effect of over 50% in size
The depositor's hits bear a star; ? = inconclusive; nt = no result shown; ! = a repeat was not active; [ ] = dose if it differs, or a comment. Calls follow the shape of the dose curve; as a rule, active = well fitted inhibition curve with a large enough effect; inconclusive = small, poorly fitted or top-dose-only effect; inactive = no such curve, though single readings can be large or run the other way. Potency is read from the fitted curve at half-maximal effect.

SMILES	HP1b chromo inh	G9a block	L3MBTL1 block	BAZ2B block	JMJD2A Tudor
COc1ccnc(N=CNOCc2ccc(C)cc2)c1C#N	47%	3%	nt	-2%	-5%[57.1 µM]
Cn1c(N2CCNCC2)nc2ccccc21	22%	40%[12.7 µM]	nt	-3%	-3%
CN1CC[C@@]2(C)c3cc(O)ccc3N(C)[C@@H]12	?	nt	nt	nt	4µM*!
COc1cc([C@H]2c3cc4c(cc3[C@@H](O)[C@@H]3COC(=O)[C@H]23)OCO4)cc(OC)c1OC	nt	18%[21.5 µM]	nt	nt	nt
COc1ccc(N2CCN(CCCNC(=O)c3cnn(-c4ccc(F)cc4)c3-n3cccc3)CC2)cc1	-11%	13µM*	nt	?	45µM*
N#C/C(=C/c1ccc(O)c(O)c1)C(N)=S	nt	7.5µM*	nt	nt	nt
CC1=C2CC3C(CC=C4C[C@@H](O)CC[C@@]43C)[C@@H]2CC[C@]12O[C@@H]1C[C@H](C)CN[C@H]1[C@H]2C (stereo partly specified)	nt	-8%[59 µM]	nt	nt	nt
C=CCN1C(=O)NC(=O)/C(=C/c2ccc(OC)c(CSc3ccccn3)c2)C1=O	55%	11µM*	-9%	14%[57.1 µM]	79µM*
CCC(=O)N1CCN(c2cc3c(cc2F)c(=O)c(C(=O)O)cn3CC)CC1	3%	nt	nt	nt	6.3µM*
CC(N)Cc1cn(Cc2ccccc2)c2ccccc12 (stereo unspecified)	-22%	?	-1%	-30%	79µM*
CN1C(=O)N(C)C(=O)C2(Cc3cc(N)ccc3N3CCN(c4ccccc4F)CC32)C1=O (stereo unspecified)	nt	28µM*	?	50µM*	nt
CCCCn1c(O)c(/C=N/N2CCOCC2)c(=O)[nH]c1=S	50%	45µM*	-4%	-19%	8%
O=[N+]([O-])c1cccc(CN2CCN(Cc3ccc(Cl)cc3)CC2)c1	?	3.5µM*	-20%	20µM*	0.79µM*
C#CCOC(C(=O)OCCN(C)C)(c1ccccc1)c1ccccc1	nt	-27%[12.7 µM]	nt	nt	nt
CCC(C)N1C(=O)NC(=O)C2(Cc3cc(C)ccc3N(C)C2)C1=O (stereo unspecified)	50%	?	-4%	nt	-13%[57.1 µM]
NCCc1cccc(O)c1	nt	35%[59 µM]	nt	nt	nt
COc1ccccc1NC(=O)c1oc2ccccc2c1NC(=O)COc1cccc(C)c1	43%	1%[59 µM]	nt	-3%	-14%
CCC(=O)Nc1ccc(N2CCN(CC)CC2)c(Cl)c1	5%	79µM*	2%	?	-17%
CNc1ccc(C(=O)CC(O)CCC(C)C2OC(=O)CC(O)CC(=O)CC(O)CC(O)CC(O)CC(O)CC3(O)CC(O)C(C(=O)OC)C(CC(O[C@@H]4OC(C)C(O)C(N)C4O)/C=C/C=C/C=C/C=C/C=C/C=C/C=C/C2C)O3)cc1 (stereo partly specified)	nt	7%[2.33 µM]	nt	nt	nt
CCCCCCCSc1cc(OC)c(CCN(C)C)cc1OC	?	?	?	25µM*	35µM*
CCCCC(=O)Nc1c(C(=O)N2CCN(c3ccccc3F)CC2)oc2ccccc12	21%	?	nt	-15%	-17%
CC(c1nc2ccccc2c(=O)[nH]1)N(C)CCOc1ccc(Cl)cc1 (stereo unspecified)	43%	34%	-6%	-14%	-15%
O=C1NC(=O)N(c2ccc3c(c2)OCO3)C(=O)/C1=C/c1cccs1	19%	11µM*	nt	-16%	-35%
c1ccc2c(c1)OCC(C1=NCCN1)O2 (stereo unspecified)	41%	28µM*	7%	?	9%
Cc1ccccc1-n1c(O)c(/C=N/NC(=O)c2ccccc2O)c(=O)[nH]c1=S	-8%	32%[59 µM]	?	45µM*	-28%[11.4 µM]
SMILES	HP1b chromo inh	G9a block	L3MBTL1 block	BAZ2B block	JMJD2A Tudor
CSc1ccc(CN2CCN(Cc3ccccc3Cl)CC2)cc1	?	4.5µM*	-10%	18µM*	5µM*
CCC(C)N1C(=O)/C(=C\c2cc3c4c(c2)CCCN4CCC3)C(=O)NC1=S (stereo unspecified)	?	45µM*	-26%	?	14µM*
CC(C)C[C@H]1CN([C@@H](CC(C)C)CN2CCCC2CN2C(=S)NC[C@@H]2Cc2ccc(O)cc2)C(=S)N1CC1CCCCCC1 (stereo partly specified)	36%	nt	nt	nt	?
CC[C@]12C=CCN3CCC4(c5cc(Br)c(OC)cc5N(C)C4[C@@](O)(C(=O)OC)[C@@H]1OC(C)=O)C32 (stereo partly specified)	14%	35µM*	14%	-14%	-25%
CO[C@H]1[C@@H](O)CC(OC2[C@@H](O)CC(OC3[C@@H](O)C[C@H](OC4CC[C@@]5(C)C(CCC6C5CC(O)[C@]5(C)[C@H](C7=CC(=O)OC7)CCC65O)C4)O[C@@H]3C)O[C@@H]2C)O[C@@H]1C (stereo partly specified)	nt	10%[12.7 µM]	nt	nt	nt
CC1(C)c2[nH]c3ccccc3c2C[C@H]2C(=O)N(Cc3ccccc3F)C(=O)N21	-14%	nt	nt	nt	?
CC(=O)NS(=O)(=O)c1ccc(NC(=O)c2cccn(Cc3ccc(Cl)cc3)c2=O)cc1	29%[57 µM]	-27%[59 µM]	nt	2%	1%
Oc1ccc2c3c1O[C@H]1[C@@H](O)CC[C@@]4(O)C(C2)N(CC2CCC2)CCC314 (stereo partly specified)	nt	31%[12.7 µM]	nt	nt	nt
O=[N+]([O-])c1ccc(-c2ccccc2)c([As](=O)(O)O)c1	51%	13µM*	4%	?	-19%
CC(C)(C)N1C(=O)NC(=O)/C(=C\c2ccc3c(c2)CCN3CCCCl)C1=O	?	40µM*	nt	?	40µM*
Cc1cc(C)c(-n2c(O)c(C=NCCN3CCOCC3)c(=O)[nH]c2=O)c(C)c1	57%	-5%	1%	-2%	2%
Clc1cccc(CN2CCCCC2c2cccnc2)c1 (stereo unspecified)	50%	56µM*	-5%	?	-13%
Fc1ccc(CCNCc2ccccc2Cl)cc1	40%	2%[12.7 µM]	nt	4%	3%
C/C(=N\Nc1ccccc1)c1c(O)n(Cc2ccccc2)c(=O)[nH]c1=O	29%	10µM*	15%	-11%	?
C[C@]12C/C(=C/O)C(=O)C[C@@H]1CC[C@@H]1[C@@H]2CC[C@@]2(C)[C@H]1CC[C@]2(C)O	nt	18µM*	nt	nt	nt
NNc1ccccc1	nt	31%[59 µM]	nt	nt	nt
